Measured values reported in PubChem BioAssay AID1159580 (chemical genetic matrix, 2015).
Among all 5,500 compounds or so, about 2,000 (36%) were called active. About 18% were inconclusive and are not listed. Cut-off read from the data, not from the text of the source: active = normalized growth mostly below about 0.91 (no sharp cut-off); inconclusive = no clear call, values can overlap the other calls; inactive = mostly above about 0.92. This is one part of the list.

Assay: chemical genetic growth profiling, strain panel (AID 1159580);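 note: tested at 20 µM; growth read once vehicle control cultures reached saturation at 30 °C; 1 = growth at the plate median or of vehicle wells; lower values mean less growth of the strain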
Details: growth OD

Measured: normalized growth

Cc1onc(-c2c(Cl)cccc2Cl)c1C(=O)N[C@@H]1C(=O)N2[C@@H]1SC(C)(C)[C@@H]2C(=O)O
inactive: S. cerevisiae deletion strains, locus YJR066W, strain TOR1, active compounds read low 0.946 | S. cerevisiae deletion strains, locus YJR075W, strain HOC1, active compounds read low 1.02 | S. cerevisiae deletion strains, locus YKL009W, strain mrt4, active compounds read low 0.986 | S. cerevisiae deletion strains, locus YKL068W, active compounds read low 1.01 | S. cerevisiae deletion strains, locus YKL085W, strain MDH1 (second series), active compounds read low 0.999 | S. cerevisiae deletion strains, locus YKL085W, strain MDH1, active compounds read low 0.999 | S. cerevisiae deletion strains, locus YKL160W, strain elf1, active compounds read low 0.982 | S. cerevisiae deletion strains, locus YKL190W, strain CNB1, active compounds read low 1.01 | S. cerevisiae deletion strains, locus YKR001C, strain vps1, active compounds read low 1 | S. cerevisiae deletion strains, locus YKR091W, strain srl3, active compounds read low 1 | S. cerevisiae deletion strains, locus YLL001W, strain dnm1, active compounds read low 0.962 | S. cerevisiae deletion strains, locus YLL026W, active compounds read low 1 | S. cerevisiae deletion strains, locus YLL041C, strain sdh2, active compounds read low 0.987 | S. cerevisiae deletion strains, locus YLR027C, strain aat2, active compounds read low 0.991 | S. cerevisiae deletion strains, locus YLR039C, strain RIC1, active compounds read low 1.03 | S. cerevisiae deletion strains, locus YLR058C, strain SHM2, active compounds read low 1.02 | S. cerevisiae deletion strains, locus YLR102C, strain apc9, active compounds read low 0.994 | S. cerevisiae deletion strains, locus YLR113W, strain HOG1, active compounds read low 1.06 | S. cerevisiae deletion strains, locus YLR221C, strain rsa3, active compounds read low 1.05 | S. cerevisiae deletion strains, locus YLR258W, strain gsy2, active compounds read low 1.02 | S. cerevisiae deletion strains, locus YLR262C, strain YPT6 (second series), active compounds read low 0.961 | S. cerevisiae deletion strains, locus YLR262C, strain YPT6, active compounds read low 1.02 | S. cerevisiae deletion strains, locus YLR268W, strain sec22, active compounds read low 0.987 | S. cerevisiae deletion strains, locus YLR320W, strain mms22, active compounds read low 1.06 | S. cerevisiae deletion strains, locus YLR330W, strain CHS5, active compounds read low 1.02 | S. cerevisiae deletion strains, locus YLR342W, strain FKS1 (second series), active compounds read low 1.04 | S. cerevisiae deletion strains, locus YLR342W, strain FKS1, active compounds read low 0.979 | S. cerevisiae deletion strains, locus YLR357W, strain rsc2, active compounds read low 0.98 | S. cerevisiae deletion strains, locus YLR370C, strain arc18, active compounds read low 1.01 | S. cerevisiae deletion strains, locus YLR371W, strain rom2, active compounds read low 0.985 | S. cerevisiae deletion strains, locus YLR384C, strain iki3, active compounds read low 0.977 | S. cerevisiae deletion strains, locus YLR418C, strain cdc73, active compounds read low 0.946 | S. cerevisiae deletion strains, locus YML016C, strain PPZ1, active compounds read low 1.02 | S. cerevisiae deletion strains, locus YML032C, strain rad52, active compounds read low 0.987 | S. cerevisiae deletion strains, locus YML120C, strain ndi1, active compounds read low 0.99 | S. cerevisiae deletion strains, locus YML124C, strain tub3, active compounds read low 0.985 | S. cerevisiae deletion strains, locus YMR058W, strain fet3, active compounds read low 1.01 | S. cerevisiae deletion strains, locus YMR078C, strain ctf18, active compounds read low 0.991 | S. cerevisiae deletion strains, locus YMR125W, strain sto1, active compounds read low 0.951 | S. cerevisiae deletion strains, locus YMR129W, active compounds read low 0.997 | S. cerevisiae deletion strains, locus YMR205C, strain PFK2, active compounds read low 0.984 | S. cerevisiae deletion strains, locus YMR223W, strain ubp8, active compounds read low 0.973 | S. cerevisiae deletion strains, locus YMR231W, strain pep5, active compounds read low 0.985 | S. cerevisiae deletion strains, locus YMR307W, strain GAS1, active compounds read low 1.02 | S. cerevisiae deletion strains, locus YNL067W, strain RPL9B, active compounds read low 1 | S. cerevisiae deletion strains, locus YNL071W, strain lat1, active compounds read low 0.998 | S. cerevisiae deletion strains, locus YNL128W, strain TEP1, active compounds read low 1.01 | S. cerevisiae deletion strains, locus YNL183C, strain NPR1, active compounds read low 1 | S. cerevisiae deletion strains, locus YNL209W, strain ssb2, active compounds read low 1.02 | S. cerevisiae deletion strains, locus YNL233W, strain BNI4, active compounds read low 0.997 | S. cerevisiae deletion strains, locus YNL248C, strain rpa49, active compounds read low 1.03 | S. cerevisiae deletion strains, locus YNL250W, strain rad50, active compounds read low 0.989 | S. cerevisiae deletion strains, locus YNL271C, strain bni1, active compounds read low 0.98 | S. cerevisiae deletion strains, locus YNL298W, strain CLA4, active compounds read low 0.999 | S. cerevisiae deletion strains, locus YNL307C, strain MCK1, active compounds read low 0.987 | S. cerevisiae deletion strains, locus YNL322C, strain KRE1 (second series), active compounds read low 0.965 | S. cerevisiae deletion strains, locus YNL322C, strain KRE1, active compounds read low 1.01 | S. cerevisiae deletion strains, locus YNR049C, strain mso1, active compounds read low 0.991 | S. cerevisiae deletion strains, locus YNR052C, strain pop2, active compounds read low 0.997 | S. cerevisiae deletion strains, locus YOL006C, strain TOP1, active compounds read low 1.03 | S. cerevisiae deletion strains, locus YOL012C, strain htz1 1.88 | S. cerevisiae deletion strains, locus YOL147C, strain pex11, active compounds read low 0.987 | S. cerevisiae deletion strains, locus YOR001W, strain rrp6, active compounds read low 0.972 | S. cerevisiae deletion strains, locus YOR061W, strain CKA2, active compounds read low 1.03 | S. cerevisiae deletion strains, locus YOR069W, strain VPS5, active compounds read low 1.02 | S. cerevisiae deletion strains, locus YOR070C, strain gyp1, active compounds read low 1.01 | S. cerevisiae deletion strains, locus YOR080W, strain dia2, active compounds read low 0.967 | S. cerevisiae deletion strains, locus YOR083W, strain WHI5, active compounds read low 0.964 | S. cerevisiae deletion strains, locus YOR106W, strain vam3, active compounds read low 0.957 | S. cerevisiae deletion strains, locus YOR136W, strain idh2, active compounds read low 0.988 | S. cerevisiae deletion strains, locus YOR144C, strain elg1, active compounds read low 0.989 | S. cerevisiae deletion strains, locus YOR184W, strain ser1, active compounds read low 0.978 | S. cerevisiae deletion strains, locus YOR231W, strain MKK1, active compounds read low 1.06 | S. cerevisiae deletion strains, locus YOR265W, strain rbl2, active compounds read low 0.985 | S. cerevisiae deletion strains, locus YOR270C, strain vph1, active compounds read low 0.995 | S. cerevisiae deletion strains, locus YOR290C, strain snf2, active compounds read low 1.03 | S. cerevisiae deletion strains, locus YOR316C, strain cot1, active compounds read low 0.998 | S. cerevisiae deletion strains, locus YPL051W, strain arl3, active compounds read low 1.01 | S. cerevisiae deletion strains, locus YPL078C, strain atp4, active compounds read low 0.951 | S. cerevisiae deletion strains, locus YPL106C, strain sse1, active compounds read low 0.964 | S. cerevisiae deletion strains, locus YPL240C, strain hsp82, active compounds read low 0.998 | S. cerevisiae deletion strains, locus YPL241C, strain CIN2, active compounds read low 1.02 | S. cerevisiae deletion strains, locus YPL256C, strain CLN2, active compounds read low 1.04 | S. cerevisiae deletion strains, locus YPR119W, strain clb2, active compounds read low 0.99 | S. cerevisiae deletion strains, locus YPR141C, strain kar3, active compounds read low 1 | S. cerevisiae deletion strains, locus YPR163C, strain tif3, active compounds read low 0.998 | S. cerevisiae deletion strains, locus YPR167C, strain met16, active compounds read low 0.985 | S. cerevisiae deletion strains, strain wtn01, active compounds read low 0.97 | S. cerevisiae strains, strain wild type, active compounds read low 1.02
active: S. cerevisiae deletion strains, locus YKR026C, strain gcn3, active compounds read low 1.47 [resistant]
